From PubChem BioAssay (Tox21)
Inconclusive results are not listed. Where a call stands in place of a potency, no number is given. Values without a mark were called inactive. Activity calls are given as the source filed them. Calls follow the shape of the dose curve; as a rule, active = well fitted inhibition curve with a large enough effect in the repeat runs; inconclusive = weak or mixed curves; inactive = no such curve, though single readings can be large or run the other way.

Biological target: Cytochrome P450 3A4 (Homo sapiens) (UniProt P08684)
Sequence (P08684 whole entry, looked up): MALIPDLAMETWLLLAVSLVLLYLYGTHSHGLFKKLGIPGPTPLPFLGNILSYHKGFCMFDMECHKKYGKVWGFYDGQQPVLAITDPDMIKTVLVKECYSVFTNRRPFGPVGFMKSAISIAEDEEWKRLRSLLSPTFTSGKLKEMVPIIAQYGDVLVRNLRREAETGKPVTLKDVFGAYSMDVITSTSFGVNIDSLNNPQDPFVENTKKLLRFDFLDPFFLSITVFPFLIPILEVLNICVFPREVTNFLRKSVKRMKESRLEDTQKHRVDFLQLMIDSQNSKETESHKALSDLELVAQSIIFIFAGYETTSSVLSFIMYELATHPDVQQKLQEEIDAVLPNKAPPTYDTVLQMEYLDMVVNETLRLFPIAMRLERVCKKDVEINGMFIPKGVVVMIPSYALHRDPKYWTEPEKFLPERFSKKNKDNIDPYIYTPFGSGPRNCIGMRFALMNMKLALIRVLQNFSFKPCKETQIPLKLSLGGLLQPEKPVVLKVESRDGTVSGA
Experiment: Cytochrome P450 Family 3 Subfamily A Member 4 (CYP3A4) small molecule antagonists: luciferase reporter qHTS assay (AID 1671201); also: nearly all actives have a fitted effect of over 50% in size
Details: P450-Glo CYP3A4 enzyme, luciferin luminescence, 1 h; series mostly up to 115 µM
Procedure, shortened: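 Setup: enzyme-substrate mix, compound pin transfer, 10 min RT. Reaction: NADPH regeneration solution, 1 h RT. Readout: detection reagent stops turnover, luminescence measured after 20 min, expressed in relative luminescence units.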

| Compound | Potency | activity change, negative = inhibition |
| --- | --- | --- |
| CC1(C)S[C@@H]2[C@H](N=CN3CCCCCC3)C(=O)N2[C@H]1C(=O)O | inactive |  |
| Cc1ccc2c(c1)OCC(=O)CO2 | inactive |  |
| CC(C)N(c1ccccc1)C(C)C | inactive |  |
| C=C(C)C(=O)OCc1ccccc1 | inactive |  |
| COP(=O)(OC)OC(c1ccc(Cl)cc1)P(=O)(OC)OC (stereo not drawn) | inactive |  |
| CCCCCCCCCCl | inactive |  |
| CC(C)c1ccc2cc(C(C)C)ccc2c1 | inactive |  |
| CCCCCCCCCCCCCC | inactive |  |
| CO[C@@H]1[C@@H](OC(N)=O)[C@@H](O)[C@H](Oc2ccc3c(O)c(NC(=O)c4ccc(O)c(CC=C(C)C)c4)c(=O)oc3c2C)OC1(C)C | inactive |  |
| C=COCCOCCOCCOC=C | inactive |  |
| O=C(O)C(=O)Cc1ccccc1 | inactive |  |
| CC(COC(C)(C)C)OCCCO (stereo not drawn) | inactive |  |
| CC(C)CCCC(C)(C)O | inactive |  |
| O=C1c2ccccc2C(=O)C1c1ccccc1 | inactive |  |
| C=Cc1ccccn1 | inactive |  |
| N#Cc1ccc(C(=O)O)cc1 | inactive |  |
| CCC(CC)CO | inactive |  |

| Compound | Potency | activity change, negative = inhibition |
| --- | --- | --- |
| BrCCCCCBr | inactive |  |
| c1ccc2nccnc2c1 | inactive |  |
| C=C(C)C(=O)OCCOP(=O)(O)OCCOC(=O)C(=C)C | inactive |  |
| Nc1ccc2cc(S(=O)(=O)O)cc(O)c2c1 | inactive |  |
| N[C@@H](CCC(=O)Nc1ccc([N+](=O)[O-])cc1)C(=O)O | inactive |  |
| O=C1CC(c2ccc(Cl)cc2)CC(=O)N1 | inactive |  |
| CCCCOC(=O)c1ccccc1 | inactive |  |
| CN=C(NC#N)Nc1ccc(C2=NNC(=O)CC2C)cc1 (stereo not drawn) | inactive |  |
| O=C(O)Cc1cn(-c2ccccc2)nc1-c1ccc(Cl)cc1 | inactive |  |
| CC(=O)N[C@@H](CCC(=O)O)C(=O)O | inactive |  |
| COC(=O)C1CC(=O)C(C(=O)OC)CC1=O (stereo not drawn) |  | 9.87% [at 10.5 µM] |
| CC(=O)Nc1ccc(S(=O)(=O)Cl)cc1 | inactive |  |
| CCCOC(=O)C(C)O (stereo not drawn) | inactive |  |
| C[C@H](CCC(=O)O)[C@H]1CC[C@H]2[C@@H]3C(=O)C[C@@H]4CC(=O)CC[C@]4(C)[C@H]3CC(=O)[C@]12C | inactive |  |
| CCCC/C=C\CCCCCCCCCC=O | inactive |  |
| COc1nccnc1NS(=O)(=O)c1ccc(N)cc1 | inactive |  |
